# FXN GAA850 act: increases GAA850 frataxin promoter reporter activity; HEK293 lucGAA850 FXN promoter luciferase reporter, 24 h; percent of 10 µM SAHA response; activation, % at 6 µM; actives 0.56% (n = 360,000); AID 540364;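 active = activation above the average of all compounds screened plus 3 SD, cutoff fixed separately per campaign, cut at about 7.5% in these data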
# HSF1 activator: increases HSF-1 driven luciferase reporter signal. NIH3T3-HGL HSF-1 luciferase reporter, MG132, 8 h; 100% = twice DMSO control signal. activation, % at 9 µM. actives 1.7% (n = 300,000). AID 504408;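 active = mean replicate activation of at least 50% with a set share of replicates each reaching 50%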
# AHR activator: activators of human aryl hydrocarbon receptor; AHR-responsive luciferase reporter cells, luminescence; activation, % at 5 µM; AID 2796; actives 2.5% (n = 320,000); P35869; in the data active = activation above about 47%
# Target sequence (P35869 whole entry, looked up): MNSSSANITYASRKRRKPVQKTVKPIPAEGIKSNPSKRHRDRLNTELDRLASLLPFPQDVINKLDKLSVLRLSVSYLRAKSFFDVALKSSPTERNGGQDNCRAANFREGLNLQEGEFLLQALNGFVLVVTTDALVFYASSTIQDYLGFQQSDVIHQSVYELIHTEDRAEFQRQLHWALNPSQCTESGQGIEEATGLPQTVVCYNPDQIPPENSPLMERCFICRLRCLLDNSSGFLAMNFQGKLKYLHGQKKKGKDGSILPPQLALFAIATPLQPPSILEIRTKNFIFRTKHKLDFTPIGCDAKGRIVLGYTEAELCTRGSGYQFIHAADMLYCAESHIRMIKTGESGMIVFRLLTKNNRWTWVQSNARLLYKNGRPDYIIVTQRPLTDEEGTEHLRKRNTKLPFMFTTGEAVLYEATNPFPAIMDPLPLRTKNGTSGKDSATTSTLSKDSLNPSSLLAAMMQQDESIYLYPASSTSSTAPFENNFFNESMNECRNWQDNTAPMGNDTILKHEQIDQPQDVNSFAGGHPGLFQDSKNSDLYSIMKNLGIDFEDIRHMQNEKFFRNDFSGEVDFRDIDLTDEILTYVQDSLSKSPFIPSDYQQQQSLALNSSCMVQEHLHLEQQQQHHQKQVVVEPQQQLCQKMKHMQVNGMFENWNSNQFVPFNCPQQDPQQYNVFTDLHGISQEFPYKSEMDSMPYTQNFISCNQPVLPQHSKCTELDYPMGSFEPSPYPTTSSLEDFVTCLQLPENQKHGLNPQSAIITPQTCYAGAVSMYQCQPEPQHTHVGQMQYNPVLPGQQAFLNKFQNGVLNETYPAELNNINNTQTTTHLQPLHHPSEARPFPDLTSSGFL
# HSF1 inhib: HSF1 inhibition; actives 0.77% (n = 300,000); NIH3T3-HGL HSE-luciferase, MG132-induced, luminescence 8 h; hits give low values; activity change, negative = inhibition, % at 7.5 µM (by protocol); AID 2098;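 active = more than half of replicate wells show activity change below -50%, luminescence cut by over half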;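 note: luciferase reports HSF-1 transcriptional activity via heat shock element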
# Numbers stand for hits; - = inactive; . = no result shown. Compounds with a hit are over-represented: about 4.6% of the library has one in this group of screens.
SMILES,FXN GAA850 act,HSF1 activator,AHR activator,HSF1 inhib
O=C(Nc1ccc(F)cc1)C1CC2CCC1C2 (configuration not stated),-,-,-,-
CCN1C(=O)c2cccc3c(S(=O)(=O)Nc4ccccc4OC)ccc1c23,-,59,-,-
O=C(/C=C/c1c(Cl)cccc1Cl)NCCCn1ccnc1,-,-,47.6,-
Cc1ccc(Nc2nc(N)nc(CSCCO)n2)cc1,-,-,48.3,-
CCc1nc2c(sc3nc4c(cc32)COC(C)(C)C4)c(=O)n1CCN(CC)CC,-,-,-,-
CCCC(=O)NC(C)C(c1cccs1)N1CCN(C)CC1 (configuration not stated),-,-,-,-
CC(=O)NCC1=C(NC(C)=O)C2CC1C(C)(C)C2C (configuration not stated),.,-,-,-53
Brc1ccccc1-c1nnc2sc(-c3ccc4c(c3)OCCO4)nn12,-,-,-,-
O=C(COc1ccc(Cl)cc1)Nc1cccc(-c2ccc(N3CCOCC3)nn2)c1,-,55.3,-,-
CC(=O)Nc1nc2c(ccc3ccccc32)s1,-,-,-,-
Cc1cc2c(cc1C)C(c1ccccc1OC(C)C)CC(=O)N2 (configuration not stated),-,-,52,-
Cn1cc(SCC(=O)Nc2ccc3c(c2)OCO3)c2ccccc21,-,-,-,-
c1ccc2c(c1)OCC(c1nnc3sc(-c4ccc5c(c4)OCO5)nn13)O2 (configuration not stated),-,-,48,-
CC(Oc1ccc(Cl)cc1Cl)C(=O)NC(Cc1ccccc1)C(=O)O (configuration not stated),-,.,.,.
COc1cc(C(=O)NC(=S)Nc2ccc3c(c2)OCO3)cc(OC)c1OC,-,-,-,-
O=C(Nc1ccc(/C=C/c2nc3ccccc3o2)cc1)c1c(F)cccc1F,-,-,49,-
COc1ccc(NC(=O)Nc2nnc(-c3ccco3)s2)cc1,-,-,64,-
Cc1nc(CSc2ccc(Cl)cc2)cs1,-,51,-,-
Clc1ccccc1-c1nnc(-c2ccc3c(c2)OCO3)o1,-,95,-,-
O=C(CNC(=O)c1ccc([N+](=O)[O-])cc1)N/N=C\c1ccc(OC(=O)c2ccccc2)cc1,-,-,-,-
O=C(Nc1ccc2c(c1)OCO2)c1ccc(N2CCCC2)c([N+](=O)[O-])c1,-,-,-,-
COc1ccc(C)cc1NC(=O)Nc1ccc2c(c1)CCC2,-,-,77,-
NNc1nc2c(Cl)ccc(Cl)c2s1,-,-,55.7,-
O=C(CN1CCC(C(=O)c2ccc(F)cc2)CC1)Nc1ccccc1Cl,-,-,-,-
CCOC(=O)c1c(-c2ccccc2)n(C)c2ccc(O)cc12,-,-,-,-57
SMILES,FXN GAA850 act,HSF1 activator,AHR activator,HSF1 inhib
CCSc1nc2c(c(=O)[nH]1)C(c1ccncc1)C(C(=O)OC(C)C)=C(C)N2 (configuration not stated),-,-,48,-
Cc1cccc(N2CCN(c3ccc(N4C(=O)CCCC4=O)cc3[N+](=O)[O-])CC2C)c1 (configuration not stated),-,-,70,-
Cc1ccc(CNC(=O)C2CCCC2)cc1,-,-,-,-
Cc1c(N=C2SCC(=O)N2/N=C/c2ccccc2Cl)c(=O)n(-c2ccccc2)n1C,-,-,-,-
Cc1cccc(OCC(=O)Nc2ccncc2)c1C,-,-,-,-68
O=C(Nc1cccc(NC(=O)c2nccc3ccccc23)c1)c1ccco1,-,.,102,.
COC(=O)c1c(C)[nH]c(C(=O)/C=C/c2ccccc2)c1C,-,59,-,-
CCOc1ccc(NC(=S)NCCCn2ccnc2)cc1,-,-,-,-
CCOC(=O)c1c(CSc2ccc(CC)cc2)oc2ccc(O)c(CN(C)C)c12,-,-,-,-
O=C(Nc1ccccc1Cl)c1ccc(-c2ccccn2)s1,-,68,-,-
O=C1OC(/C=C/c2ccccc2)=NC/1=C/C=C/c1ccccc1,-,111.8,-,-
Cc1ccsc1/C=N/Nc1nc(Cl)c(Cl)cc1Cl,-,-,63.0,-
CCc1ccc(/C=N/NC(=O)c2nnn(-c3nonc3N)c2CN2CCOCC2)cc1,-,-,-,-
Cc1ccsc1C1NC(=O)c2ccccc2N1 (configuration not stated),-,-,-,-
O=C(Nc1ccc(NC(=O)c2ccc([N+](=O)[O-])o2)cc1Cl)c1ccco1,-,162,-,-
N#Cc1c(NC(=O)CSc2nc(-c3ccccc3)cc(C(F)(F)F)n2)sc2c1CCC2,-,-,-,-
CC12CN3CCN(CC(C3)C1(O)CN1CCCCC1)C2 (configuration not stated),-,-,-,-
CCC(=O)N1CCN(c2ccc(NC(=S)NC(=O)COc3ccccc3)cc2)CC1,-,-,-,-
CCC1c2ccc(C)n2CCN1C(=O)Nc1ccccc1OC (configuration not stated),-,-,48.0,-
Cc1cc2c(ncn2C)c(NS(=O)(=O)c2cc(Cl)ccc2Cl)c1C,-,140.1,-,-
CCCCC(=O)Nc1nc(C)c(-c2csc(Nc3cc(Cl)ccc3OC)n2)s1,-,-,70,-
COc1ccc(/C=C/C(=O)c2ccc(O)cc2)cc1COc1ccc(F)cc1,-,83,-,-
Cc1ccc(NC(=O)Cn2c(=O)oc3cc(S(=O)(=O)N4CCC(C)CC4)ccc32)cc1C,-,-,-,-
COc1cc(NC(=O)c2cccnc2)c(Cl)cc1NC(=O)c1ccc(Cl)cc1,-,-,63,-
COCCN1CN(S(=O)(=O)c2ccc(Cl)cc2)c2nc3ccccc3nc21,-,-,-,-
SMILES,FXN GAA850 act,HSF1 activator,AHR activator,HSF1 inhib
CCN1CCN(Cc2ccc(NC(=O)c3cc(NC(=O)c4cc5cccc(OC)c5o4)cc(OC)c3)cc2C(F)(F)F)CC1,-,-,-,-
C/C(=N\Nc1cccc2cccnc12)c1ccc(N)cc1,-,-,-,-
Cc1cc(C(=O)Nc2sc(C)c(C)c2C#N)c(C)o1,-,-,76,-
O=C(O)CC(NC(=O)Nc1ccccc1)c1ccc(OC2CCCC2)cc1 (configuration not stated),-,-,-,-
Brc1ccc2c(c1)C(c1cccs1)=NNC(c1cccnc1)=N2,-,-,92,-
Cc1ccc(NS(=O)(=O)c2ccc(-c3ccc(=O)[nH]n3)o2)cc1Cl,-,-,-,-
Cc1ccc(C2C(C(=O)O)c3ccccc3C(=O)N2C)c(C)c1 (configuration not stated),-,-,-,-
Cc1ccccc1Cn1c(-c2cncs2)nc2ccccc21,-,69,-,-
COc1cc(NC(=O)c2cccnc2)c(Cl)cc1NC(=O)c1ccccc1,-,-,75,-
Nn1c(=O)c2ccccc2n2c(SCc3ccc(C(F)(F)F)cc3)nnc12,-,-,-,-
Cc1ccc(NC(=S)NC(=O)c2ccc(Br)o2)c(C)c1,-,-,-,-
O=C(NCCC(c1ccccc1)c1ccccc1)c1cnc2sccn2c1=O,-,-,-,-
